Screening results as filed in PubChem BioAssay.
An excerpt weighted towards active compounds, which were near 32% of everything screened.
CYP2C19 inhib: human CYP2C19 inhibition | inhibition, % at 5 µM | hit rate 21% among 96,000 | CYP2C19 Supersomes, luciferin-H EGE luminescence, 30 min | P33261;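 active = CYP2C19 inhibition above a set limit at 5 µM in the primary screen, cut at about 50% in these data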;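 also: plate controls were negative control wells for no effect and 2.5 mM tranylcypromine positive control for full effect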
PostGolgi yeast: growth inhibition of a yeast mutant, post-Golgi transport screen. post-Golgi transport phenotypic cell assay. inhibition, % at 10 µM. hit rate 0.9% among 98,000. AID 739;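 also: yeast cells grown in 1536-well plates; yeast grown about 18 h at 30C before absorbance read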
PostGolgi ctrl: inhibits growth of the yeast control strain; inhibition, % at 10 µM; efflux-deficient yeast background strain, growth absorbance A615, 16 h; hit rate 5% among 98,000
CYP2C9 act: CYP2C9 (human) activation. recombinant CYP2C9, luciferin-H conversion, luminescence; stronger effect = higher value; factor 1 = untreated enzyme, 0 = blocked. hit rate 1.4% among 96,000. P11712. activation factor at 5 µM;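 active = activation factor of 2 or more for CYP2C9 at a 5 µM dose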;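 also: 0 = sulfaphenazole-blocked wells and 1 = vehicle-only wells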
Target sequence (P11712 whole entry, looked up): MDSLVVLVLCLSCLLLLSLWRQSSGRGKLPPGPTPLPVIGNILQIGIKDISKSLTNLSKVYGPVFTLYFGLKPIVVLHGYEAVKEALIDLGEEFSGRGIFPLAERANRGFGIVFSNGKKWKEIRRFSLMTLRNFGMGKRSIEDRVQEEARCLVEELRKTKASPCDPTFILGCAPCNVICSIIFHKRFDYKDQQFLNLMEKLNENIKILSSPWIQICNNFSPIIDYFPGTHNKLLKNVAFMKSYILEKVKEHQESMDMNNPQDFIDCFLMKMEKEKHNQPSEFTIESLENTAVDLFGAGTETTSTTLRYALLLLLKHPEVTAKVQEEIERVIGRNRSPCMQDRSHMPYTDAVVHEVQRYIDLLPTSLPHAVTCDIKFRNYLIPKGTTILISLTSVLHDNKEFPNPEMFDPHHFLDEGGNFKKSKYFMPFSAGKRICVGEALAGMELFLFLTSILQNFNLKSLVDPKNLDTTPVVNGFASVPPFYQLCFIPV
CYP2C19 act: cytochrome P450 2C19 (human) activation; P33261; recombinant CYP2C19, luciferin-H EGE luminescence; stronger effect = higher value; 0 = fully inhibited enzyme, 1 = untreated enzyme; activation factor at 5 µM; 96,000 tested, under 10 active; AID 1025;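 active = activation factor of at least 2 at 5 µM in the primary screen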;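 also: 0 = wells with 2.5 mM tranylcypromine and 1 = vehicle-only wells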
CYP2C9 inh: blocks human cytochrome P450 2C9; P11712; CYP2C9 Supersomes, luciferin-H conversion, luminescence; inhibition, % at 5 µM; hit rate 20% among 96,000;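 active = blocking of liver enzyme CYP2C9 beyond about 50% at 5 µM, limit read from the data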
* = called active by the depositor. Rule as the data show it, unless noted: active = inhibition above about 30%; inactive = the rest.

SMILES	CYP2C19 inhib	PostGolgi yeast	PostGolgi ctrl	CYP2C9 act	CYP2C19 act	CYP2C9 inh
COCCNC(=O)CSc1nc2ccccc2c2nc(C)nn12	5.1	-11.1	6.0	1	0.9	3.8
Cc1cc(C)c(C)c(S(=O)(=O)NCC(=O)Nc2sc3c(c2C(N)=O)CCCC3)c1C	31.6	20.1	4.3	0.8	0.7	22.1
COc1cc(C(=O)N(Cc2cccc(Cl)c2)C2CCS(=O)(=O)C2)cc(OC)c1OC (stereo not drawn)	-10.0	-0.3	6.6	0.9	1.1	11.6
COc1ccc(C(=O)CC(c2ccccc2)C2C(=O)CCCC2=O)cc1 (stereo not drawn)	68.7*	-0.3	23.3	0.1	0.3	93.1*
O=C(c1cc2ccccn2n1)N1CCN(c2ccccn2)CC1	54.9*	-3.3	4.8	0.8	0.5	18.0
CC(NC(=O)c1ccc2c(c1)OCO2)C1CCCO1 (stereo not drawn)	-1.2	3.5	5.5	1.1	1	-11.4
COc1cccc(C(=O)N2CCN(C(=O)c3cccc4ccccc34)CC2)c1OC	9.5	7.4	5.8	0.6	0.9	36.3
CC1=C(C(=O)OC(C)C)C(c2cccs2)N2C(=O)C(C)SC2=N1 (stereo not drawn)	64.6*	2.6	14.2	0.7	0.4	27.7
CCOCCCn1c(SCC(=O)NC(C)C)nc2ccccc2c1=O	45.2	4.9	11.0	0.5	0.5	45.1
O=c1[nH]c(NCCCO)nc2c1C1(CCCC1)Cc1ccccc1-2	-14.0	1.1	18.7	1	1.1	3.3
O=C(OC(C(=O)NCc1cccs1)c1ccc(F)cc1)c1ccco1 (stereo not drawn)	29.6	-2.7	9.9	0.6	0.7	40.8
Cc1cccc(-c2noc(-c3cc4ccccc4oc3=O)n2)c1	27.2	-66.5	19.4	1	0.7	0.6
CCOc1cccc(C=Nc2cc(C)cc(C)c2O)c1O	-1.1	-1.7	8.2	1	1	1.9
CCOC(=O)C1CCN(C(=O)CSc2n[nH]c(=O)[nH]c2=O)CC1	-15.8	-6.1	-9.8	1.1	1.2	-10.6
CCOc1ccc(C2SCC(=O)N2c2c(C)n(C)n(-c3ccccc3)c2=O)cc1 (stereo not drawn)	66.8*	19.3	0.0	0.3	0.3	70.7*
Cc1ccc(Sc2ncccc2COC(=O)Nc2ccccc2)cc1	21.1	3.4	9.5	0.4	0.8	55.4*
O=C(O)CCNS(=O)(=O)c1ccc(Oc2ccccc2)cc1	0.1	-4.3	4.7	0.9	1	12.5
CCCC(=O)NC(Nc1ccccc1F)C(Cl)(Cl)Cl (stereo not drawn)	53.1*	8.8	3.4	0.4	0.5	56.7*
Cc1cccc(Cn2c(N(C)Cc3ccccc3)nc3c2c(=O)[nH]c(=O)n3C)c1	26.5	-5.1	46.6*	0.7	0.7	25.5
COc1ccc(N2C(=O)C3CCCN3C2c2cccc(F)c2)cc1Cl (stereo not drawn)	8.1	1.3	-1.1	0.9	0.9	7.6
COC(=O)c1ccc2c(c1)C(C)(C)C(/C=C/c1ccc(O)cc1)=[N+]2C	94.7*	15.8	20.9	0	0.1	98.6*
O=S(=O)(c1ccccc1)c1nc(-c2ccco2)oc1NCCCn1ccnc1	100.1*	-22.0	-6.0	0	0	99.1*
CCOC(=O)N1CCN(C(=O)c2ccccc2CCc2ccccc2)CC1	77.2*	-0.9	7.5	0.1	0.2	87.1*
O=C(NNC1=C(C(=O)C(F)(F)F)CCC1)c1ccc(Cl)cc1	2.1	0.2	2.7	0.5	1	50.4*
CC(C(=O)N1CCOCC1)(c1ccccc1)c1ccccc1	93.5*	19.1	-1.2	0.8	0.1	24.4
SMILES	CYP2C19 inhib	PostGolgi yeast	PostGolgi ctrl	CYP2C9 act	CYP2C19 act	CYP2C9 inh
CSCC[C@H](NC(=O)OC(C)(C)C)c1nnc(SCC(=O)Nc2c(C)cccc2C)o1	7.7	-4.8	5.7	0.4	0.9	57.6*
Cc1ccc([N+](=O)[O-])cc1N=C(c1cccc(Br)c1)N1CCOCC1	64.4*	22.6	33.6*	0.5	0.4	51.8*
CCCCCCc1cc2cc(-c3nnc(-c4ccccc4OC)o3)c(=O)oc2cc1O	48.3	7.5	7.5	0	0.5	96.7*
COc1ccc(CNC(=O)c2c(N)n(CCCN3CCOCC3)c3nc4ccccc4nc23)cc1	74.9*	6.9	19.8	0.9	0.3	12.7
Cc1ccc(CN2C(=O)CCSc3ccc(Cl)cc32)cc1	35.9	3.8	45.8*	0.8	0.6	17.3
Cc1nn(-c2ccc(F)cc2)c(Cl)c1/C=C(\CC(=O)O)c1nc2ccccc2s1	-12.1	-0.5	-2.4	0.8	1.1	17.3
NC(=O)C1CCN(C(=O)OCc2ccccc2)CC1	38.5	6.7	7.0	1	0.6	0.6
CCc1ccccc1NC(=O)N[C@@H](C)C(=O)OC	7.0	-17.4	1.5	1	0.9	3.2
Cc1ccc(-c2csc(N(C)C(=O)c3c(C)nn(-c4ccccc4)c3Cl)n2)cc1	44.4	13.4	1.9	0.3	0.6	73.8*
COc1ccc(NC(=O)c2cc(-c3ccc(C)o3)nc3ccccc23)cc1OC	23.8	-9.7	-1.8	0.7	0.8	32.2
Cc1cc(OCC(=O)Nc2ccc(N3CCN(C(=O)c4ccco4)CC3)cc2)cc(C)c1Cl	-1.7	10.9	8.8	0.6	1	38.7
COC(=O)C1CCN(S(=O)(=O)c2cn(C)c(=O)n(C)c2=O)CC1	-13.0	-1.2	10.8	1.1	1.1	-9.8
Cc1ccc(NC(=O)N/C=C/c2ccco2)cc1C	23.9	-3.1	2.0	0.7	0.8	25.3
CCCCN1C(=O)CC(Nc2ccc(CC)cc2)C1=O (stereo not drawn)	77.2*	7.5	0.4	0.8	0.2	22.4
Cc1cc(NC(=O)c2ccc3c(c2)C(=O)N(C2CCCCC2)C3=O)no1	-5.9	2.4	7.3	0.9	1.1	5.6
CCOC(=O)C1CCN(C(=O)c2ccccc2N(C)S(C)(=O)=O)CC1	-1.7	-5.4	-0.3	1.1	1	-5.3
CCN(C(=O)c1c(-c2ccccc2)noc1C)c1ccccc1	44.1	-4.5	5.3	1	0.6	-4.7
O=C(CC1NC(=O)NC1=O)Nc1ccc(Cl)cc1 (stereo not drawn)	-15.9	-8.8	9.5	1.1	1.2	-7.9
Cc1ccc(-c2nc(Nc3ccccc3)n[nH]2)cc1	68.8*	-4.7	16.4	0.7	0.3	27.4
COc1ccc(-c2nnc(SCC(=O)NC(=O)NCc3ccco3)o2)cc1	52.5*	-5.0	4.8	1.2	0.5	-18.2
CCOC(=O)c1[nH]c2ccc(C)cc2c1NC(=O)CN1CCCCC1	60.1*	5.8	1.0	0.7	0.4	29.6
